The record followed here is PubChem BioAssay (NCATS).

One test concerns KB-3-1. The test can be described thus: Cytotoxic Profiling of Annotated Libraries Using Quantitative High-Throughput Screening (AID 1296008). Further: nearly all actives have a fitted effect of over 60% in size. Further: potency means the concentration at half of the fitted maximal effect. On max response: on the % scale 0 is the no-effect control and ±100 the full control effect. The note with it: Five cell lines viability, CellTiter-Glo ATP luminescence, 48-72 h; max response: hits give low values. In outline:
(§1)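 Cells exposed to compounds for 48 or 72 hr at 37 degrees Celsius. Viability read as ATP-coupled luminescence with CellTiter-Glo after 10 min at room temperature.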
(In general: Cellular ATP, detected with luciferase, serves as a proxy for viable cell number.)

Another test concerns C33A. The test can be described thus: Primary qHTS to identify gynecologic anti-cancer compounds using libraries of approved drugs and bioactive compounds (AID 1345084). Further: nearly all actives have a fitted effect of over 55% in size. Further: potency means the concentration at half of the fitted maximal effect. On activity change, negative = cytotoxicity: on the % scale 0 is the no-effect control and ±100 the full control effect. The note with it: Gynecologic cancer cell panel viability, ATPlite luminescence, 48 h; series mostly up to 57.5 µM. In outline: (§2)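 In this quantitative HTS, cell killing is estimated from loss of ATP-dependent luciferase light. Cells see five compound concentrations over a 48 h exposure.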

The next test deals with CAOV3. The description is as above. The note with it: Gynecologic cancer cell panel viability, ATPlite luminescence, 48 h; series mostly up to 57.5 µM. In outline:
as §2

A further test deals with CASKI. The description is as above. The note with it: Gynecologic cancer cell panel viability, ATPlite luminescence, 48 h; series mostly up to 57.5 µM. In outline: as §2
A further test concerns Es-2. Described as above. The following applies: Gynecologic cancer cell panel viability, ATPlite luminescence, 48 h; series mostly up to 57.5 µM. In outline:
as §2

The subject of a further test is HeLa. Described as above. The following applies: Gynecologic cancer cell panel viability, ATPlite luminescence, 48 h; series mostly up to 57.5 µM. In outline:
as §2

Another test relates to Hek293T. The description is as above. The following applies: Gynecologic cancer cell panel viability, ATPlite luminescence, 48 h, control line for the selectivity index; series mostly up to 57.5 µM. In outline: as §2
The subject of another test is JEG-3. The description is as above. The following applies: Gynecologic cancer cell panel viability, ATPlite luminescence, 48 h; series mostly up to 57.5 µM. In outline:
as §2

For a further test, the system named is OV90. The description is as above. The note with it: Gynecologic cancer cell panel viability, ATPlite luminescence, 48 h; series mostly up to 57.5 µM. In outline:
as §2

The subject of a further test is PA-1. The description is as above. The note with it: Gynecologic cancer cell panel viability, ATPlite luminescence, 48 h; series mostly up to 57.5 µM. In outline:
as §2

A further test relates to NIH3T3. The test can be described thus: Cytotoxic Profiling of Annotated Libraries Using Quantitative High-Throughput Screening (AID 1296008). Further: nearly all actives have a fitted effect of over 60% in size. Further: potency means the concentration at half of the fitted maximal effect. On max response: on the % scale 0 is the no-effect control and ±100 the full control effect. The following applies: Five cell lines viability, CellTiter-Glo ATP luminescence, 48-72 h; max response: hits give low values. In outline: as §1
Another test relates to W2. The test can be described thus: qHTS profiling for inhibitors of Plasmodium falciparum proliferation (AID 504749).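 Further: 0% = DMSO vehicle and full inhibition = artemisinin control; nearly all actives have a fitted effect of over 60% in size.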 The following applies: P. falciparum in erythrocytes, SYBR Green DNA, 72 h; series mostly up to 28.7 µM. In outline:
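SYBR Green fluorescence (ex 485 nm, em 535 nm) reports parasite DNA after 72 h compound exposure of infected red cells at 0.3% parasitemia, 2.5% hematocrit; signal normalized to 0.29 uM artemisinin and vehicle wells.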
For orientation: Quantitative high-throughput screening tests each substance at several concentrations.

In a further test the test system is MKL-2. The test can be described thus: qHTS assay to identify novel small-molecules to repurpose for Merkel cell carcinoma treatment (AID 1296009). Further: potency means the concentration at half of the fitted maximal effect; nearly all actives have a fitted effect of over 60% in size. The following applies: MCC and control cell lines, CellTiter-Glo viability, 72 h. In outline: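 CellTiter-Glo luminescence after 72 hr compound exposure at 37 degree celsius gave cell viability. Libraries NPC and MIPE were run as 8- and 11-point dose responses; RLUs normalized to DMSO (negative) and no-cell (cytotoxicity) controls.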

Inconclusive results are not listed. Unmarked numbers belong to inactive results. Calls of active or inactive are those of the source. The call rests on the fitted dose curve; in most records, active means well fitted curve in the direction sought with a large enough effect; inconclusive means small, poorly fitted or top-dose-only effect, or another doubt; inactive means no such curve, though single readings can be large; an effect the other way counts as inactive or inconclusive.

Turning to `CC(C)NC(=O)N1CC[C@H](N=C2Nc3cc(F)ccc3N(CC(F)F)c3ccc(Cl)cc32)C1`, the max response in the test with KB-3-1 was -1.78%. Further, the activity change, negative = cytotoxicity is 7.02% [at 11.6 µM] in the test with C33A; -26.1% [at 11.6 µM] in the test on CAOV3; -4.9% [at 11.6 µM] in the test with CASKI; 5.14% [at 11.6 µM] in the test with Es-2; -4.91% [at 11.6 µM] with HeLa; 1.3% [at 11.6 µM] with Hek293T. Moreover, the values for the activity change, negative = cytotoxicity in the test with JEG-3, in the test with OV90 and with PA-1 were 13.8% [at 11.6 µM], 1.89% [at 11.6 µM] and -24.1% [at 11.6 µM], respectively.

Regarding `CC(C)(O)C1Cc2c(ccc(C(=O)CCc3ccccc3)c2O)O1` (stereo not given), in the test on KB-3-1, the max response is -17.9%. The Potency in the test on C33A is 11.2 µM (active); in the test with CAOV3, 10 µM (active); with HeLa, 10 µM (active); with Hek293T it was 11.2 µM (active); with OV90, 11.2 µM (active); with PA-1, 12.6 µM (active). In addition, the Potency result in the test on JEG-3 is “inactive”.

For `Cc1ccc(-c2ncccn2)c(C(=O)N2C[C@H](COc3ccc(F)cn3)CC[C@H]2C)c1`, the max response with KB-3-1 was 1.72%. Further, the Potency entry in the test with C33A, with CASKI, in the test on Es-2, in the test on HeLa, in the test with Hek293T and in the test with JEG-3 was “inactive” throughout. In addition, the Potency result with OV90 and with PA-1 was “inactive” each time.

For `O=C(c1ccccc1)c1c(O)cc(O)cc1O[C@@H]1O[C@H](CO)[C@@H](O)[C@H](O)[C@H]1O`, the max response in the test with KB-3-1 is 2.63%. Also, the Potency in the test on PA-1 was 11.2 µM (active).

On to `CCC(C)(OC(C)=O)C(=O)O[C@H]1[C@H](OC(C)=O)[C@]2(CO)[C@H](O)[C@H](O)[C@]3(C)C(=CCC4[C@@]5(C)CC[C@H](O[C@@H]6O[C@H](C(=O)O)[C@@H](O)[C@H](O[C@@H]7OC[C@H](O)[C@H](O[C@@H]8OC[C@H](O)[C@H](O)[C@H]8O)[C@H]7O)[C@H]6O[C@@H]6O[C@H](CO)[C@@H](O)[C@H](O)[C@H]6O)C(C)(C)C5CC[C@]43C)[C@@H]2CC1(C)C` (stereo not given in full), for which the max response with KB-3-1 is -16.4%. Besides, the activity change, negative = cytotoxicity in the test with Es-2 was -8.22% [at 6.55 µM]; in the test on HeLa it was -8.59% [at 6.55 µM]; in the test on Hek293T, -17.4% [at 6.55 µM]; with JEG-3, -1.81% [at 6.55 µM]; with PA-1, -11.2% [at 6.55 µM].

Regarding `O=C(Nc1nnc(-c2ccc3c(c2)OCCO3)o1)C1CCCCC1`, the max response in the test on KB-3-1 is 6.45%. For the same compound, the Potency result with C33A, in the test with CAOV3, in the test on CASKI, with Es-2, with HeLa and with Hek293T was “inactive” in each case. Moreover, the Potency result with JEG-3, with OV90 and in the test with PA-1 was “inactive” throughout.

Consider `FC(F)(F)c1ccccc1-c1cc(C(F)(F)F)c2nc(C3=NOC4(CCCCC4)C3)[nH]c2c1`, for which the max response with KB-3-1 is -18.9%. Moreover, the Potency result with C33A, in the test with CAOV3, in the test on Es-2, with HeLa, with Hek293T and with JEG-3 was “inactive” each time. The Potency result in the test on OV90 and in the test with PA-1 was “inactive” in each case.

In the case of `CCn1c(=O)c(-c2ccc(-c3cncs3)cc2Cl)cc2cnc(Nc3ccc(N4CCN(C)CC4)cc3)nc21`, the Potency with KB-3-1 was 10.3 µM (active). For the same compound, the Potency entry in the test on C33A, in the test on CAOV3, in the test on CASKI, with Es-2, in the test on HeLa and in the test with Hek293T was “inactive” each time. Moreover, the Potency entry in the test with JEG-3 and in the test on OV90 was “inactive” in each case.

For `C=C(C)[C@@H]1CC=C(COC(=O)NC(=O)c2ncn3c(=O)n(C)nnc23)CC1`, the max response with KB-3-1 was 2.36%. The Potency with NIH3T3 is 18.4 µM (active); with Es-2, 20 µM (active); in the test with HeLa, 31.6 µM (active); with Hek293T it was 25.1 µM (active).

In the case of `CCCOc1ccc2nc(NC(=O)OC)sc2c1`, in the test on W2, the Potency result was “inactive”. In addition, in the test on KB-3-1, the Potency is 10.3 µM (active).

For `O=c1cc(N2CCOCC2)nc2c3ccccc3ccn12`, the max response in the test on KB-3-1 was -19.2%; in the test on NIH3T3, -3.69%. Further, the Potency result in the test with C33A, in the test on Es-2, in the test on HeLa, in the test on Hek293T, in the test on JEG-3 and in the test with OV90 was “inactive” in each case. In addition, the Potency result with PA-1 is “inactive”.

`CC(C)C[C@@H](N)C(=O)N[C@H]1C(=O)N[C@@H](CC(N)=O)C(=O)N[C@H]2C(=O)N[C@H]3C(=O)N[C@H](C(=O)N[C@H](C(=O)O)c4cc(O)cc(O)c4-c4cc3ccc4O)[C@H](O)c3ccc(c(Cl)c3)Oc3cc2cc(c3O[C@@H]2O[C@H](CO)[C@@H](O)[C@H](O)[C@H]2O[C@H]2C[C@](C)(N)[C@H](O)[C@H](C)O2)Oc2ccc(cc2Cl)[C@H]1O`: the result with KB-3-1 was inactive. Besides, the Potency entry in the test with CAOV3 is “inactive”.

`CCCOc1ccc(CCc2nc3cc(-c4c(C)noc4C)ccc3n2CCN2CCOCC2)cc1`: the max response in the test with KB-3-1 was -3.99%; in the test on NIH3T3 it was -3.98%. Also, the Potency entry with C33A, with Es-2, with HeLa, in the test on Hek293T, in the test on JEG-3 and in the test with OV90 was “inactive” each time. In addition, the Potency result with PA-1 is “inactive”.

For the compound `Oc1cccc(-c2c3nc(c(-c4cccc(O)c4)c4ccc([nH]4)c(-c4cccc(O)c4)c4nc(c(-c5cccc(O)c5)c5ccc2[nH]5)CC4)C=C3)c1`, the results for the Potency with KB-3-1 and with MKL-2 were 16.4 µM (active) and 13.3 µM (active), respectively. In addition, the Potency entry with CAOV3, in the test on CASKI and with JEG-3 was “inactive” throughout.

Regarding `N#Cc1ccc(COc2ccc(-c3cccc4nc(NC(=O)C5CC5)nn34)cc2)cn1`, the max response with KB-3-1 is -6.55%. In addition, the Potency in the test with NIH3T3 was 20.6 µM (active); in the test with CAOV3, 22.4 µM (active). Also, the Potency result in the test on CASKI, with Es-2, in the test on HeLa, with Hek293T, in the test with JEG-3 and in the test on OV90 was “inactive” each time. In the test with PA-1, the Potency result is “inactive”.

On to `O=C(Nc1ccnc(NC(=O)C2CC2)c1)c1c(Cl)cccc1Cl`, for which the Potency in the test with NIH3T3 was 6.51 µM (active); in the test with Es-2 it was 22.4 µM (active); in the test with HeLa, 17.8 µM (active); with PA-1, 15.8 µM (active).

Take `CC(=O)O[C@H]1CC(C)(C)CC2[C@]13CO[C@@]21CCC2[C@@]4(C)CC[C@H](O[C@@H]5OC[C@H](O[C@@H]6O[C@H](CO)[C@@H](O)[C@H](O)[C@H]6O[C@@H]6OC[C@@H](O)[C@H](O)[C@H]6O)[C@H](O)[C@H]5O[C@@H]5O[C@H](CO)[C@@H](O)[C@H](O)[C@H]5O)[C@@](C)(CO)C4CC[C@@]2(C)[C@]1(C)C[C@H]3O` (stereo not given in full): in the test with KB-3-1, the max response is 4.15%. Besides, the activity change, negative = cytotoxicity in the test on C33A is -17.3% [at 11.6 µM]; in the test with CAOV3, -0.697% [at 11.6 µM]; in the test with CASKI, -20.7% [at 11.6 µM]; in the test on HeLa, -3.76% [at 11.6 µM]; in the test on JEG-3 it was -9.1% [at 11.6 µM].
